The source made the active and inactive calls. Calls come from the whole dose curve; as a rule, active = well fitted activation curve with a large enough effect; inconclusive = small, poorly fitted or top-dose-only effect; inactive = no such curve, though single readings can be large or run the other way.
The compounds below were run against Cytochrome P450 3A4 (Homo sapiens) (UniProt P08684) (assay: qHTS Assay for Activators of Cytochrome P450 3A4 (AID 885; note: nearly all actives have a fitted effect of over 65% in size)). Details: recombinant CYP3A4, Luciferin-PPXE luminescence, 60 min; series mostly up to 57.1 µM.
Summary of the method: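 Human CYP3A4 (20 nM) with Luciferin-PPXE at 25 uM (its KM) in 200 mM KPO4; 10 min compound preincubation, then NADPH regeneration and 60 min reaction at RT. Luciferin read by luminescence; normalized to 57 uM ketoconazole full inhibition.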

Cytochrome P450 3A4 (Homo sapiens), sequence (P08684 whole entry, looked up): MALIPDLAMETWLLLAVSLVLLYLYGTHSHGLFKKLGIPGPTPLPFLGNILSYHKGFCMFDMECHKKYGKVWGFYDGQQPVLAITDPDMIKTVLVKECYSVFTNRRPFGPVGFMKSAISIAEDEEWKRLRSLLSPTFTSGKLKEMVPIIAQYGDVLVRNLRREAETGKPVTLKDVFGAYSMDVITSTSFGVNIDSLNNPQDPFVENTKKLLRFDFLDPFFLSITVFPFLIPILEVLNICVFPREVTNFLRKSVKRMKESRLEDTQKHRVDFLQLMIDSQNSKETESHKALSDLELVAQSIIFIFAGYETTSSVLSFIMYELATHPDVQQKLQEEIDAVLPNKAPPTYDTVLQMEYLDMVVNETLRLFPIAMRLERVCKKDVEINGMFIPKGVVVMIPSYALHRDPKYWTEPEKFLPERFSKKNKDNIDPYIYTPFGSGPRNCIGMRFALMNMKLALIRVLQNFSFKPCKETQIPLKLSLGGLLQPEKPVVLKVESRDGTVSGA

Potency, inactive:
COc1ccc(COC2OC[C@]3(C)[C@H]4C5=C(CN3C(=O)OC(C)(C)C)[C@H](C)C(CO)C(CO)C5CC[C@@H]24)cc1 (some centres not stated), CCC/C=C(\CCC)C(NS(=O)(=O)c1ccc(C(F)(F)F)cc1)c1ccc(C(=O)OC)cc1 (configuration not stated), CCC[C@@H]1C[C@@]1(CCC)C(NC(=O)c1ccccc1)c1cccc(Cl)c1 (some centres not stated), CCC/C=C(\CCC)C(NC(=O)C(C)(C)C)c1ccc(C(=O)OC)cc1 (configuration not stated), CC1(C)C(=O)C(c2ccccc2)=C2CN3C(=O)N(CCc4ccccc4)C(=O)C3(Cc3ccc(C(F)(F)F)cc3)C=C21 (configuration not stated), COC(=O)[C@@H]1C[C@H]1[C@@H](NC(=O)Oc1ccc(F)cc1)c1ccccc1, CCc1c2c(nc3c(C(C)C)cccc13)-c1cccc(=O)n1C2, COC(=O)[C@@]1(Cc2ccccc2)[C@@H]2C(=CC(=O)[C@H]2CC(=O)C(=O)N(C)C)CN1C(=O)c1ccccc1, CCC/C=C(\CCC)C(NS(=O)(=O)c1cccs1)c1ccc(C(=O)OC)cc1 (configuration not stated), C#CCCCC(=O)Nc1ccccc1, CCC/C=C(\CCC)C(NS(=O)(=O)c1cccc2cccnc12)c1ccc(-c2ccccc2)cc1 (configuration not stated), CCC/C=C(\CCC)C(NC(=O)Cc1ccccc1)c1ccc(C(=O)OC)cc1 (configuration not stated), CCCC[C@H]1C[C@@H]1[C@@H]1N(P(=O)(c2ccccc2)c2ccccc2)C[C@@](O)(c2ccccc2)CC12CC2, CCC/C=C(\CCC)C(NS(=O)(=O)c1ccccc1)c1ccc(C(F)(F)F)cc1 (configuration not stated), CCC/C=C(\CCC)C(NS(=O)(=O)c1ccc(Cl)cc1)c1ccccc1 (configuration not stated), COC(=O)[C@H](C)[C@@H]1C[C@@]1(C)[C@@H](NC(=O)OCc1ccccc1)c1ccccc1, CCC/C=C(\CCC)C(NS(=O)(=O)c1ccc(Cl)cc1)c1ccc(C(=O)OC)cc1 (configuration not stated), Cc1c2c(nc3ccccc13)-c1cccc(=O)n1C2, CCC/C=C(\CCC)C(NS(=O)(=O)c1ccc(C(F)(F)F)cc1)c1ccccc1 (configuration not stated), CCCC/C=C/C(NC(=O)c1ccccc1)c1ccccc1 (configuration not stated), C[C@@H](C(=O)NCc1ccc(S(C)(=O)=O)cc1)[C@@H]1C[C@@]1(C)[C@@H](NC(=O)OCc1ccccc1)c1ccccc1, C=C(CC1([C@@H](NP(=O)(c2ccccc2)c2ccccc2)[C@H]2C[C@@H]2CCCC)CC1)c1cccc(OC)c1, Cc1ccc(CNC(=O)[C@H]2C[C@@H]2[C@H](NP(=O)(c2ccccc2)c2ccccc2)c2ccccc2)c(F)c1F, COC(=O)[C@@]1(Cc2ccc(F)cc2)[C@H]2c3cc(C(=O)N(C)C)n(Cc4ccc(C)c(F)c4F)c3C[C@H]2CN1C(=O)c1ccccc1, CCC/C=C(\CCC)C(NC(=O)OCC(C)C)c1ccc(C(=O)OC)cc1 (configuration not stated), COC(=O)[C@@]1(Cc2ccccc2)[C@H]2c3cc(C(=O)N4CCCC4)n(Cc4ccccn4)c3C[C@H]2CN1C(=O)c1ccccc1, CC(C)c1cccc2nc3c(c([Si](C)(C)C(C)(C)C)c12)Cn1c-3cccc1=O, CC(C)c1cccc2c([Si](C)(C)C)c3c(nc12)-c1cccc(=O)n1C3, C[C@@H](C(=O)NCCc1c[nH]c2ccccc12)[C@H]1C[C@]1(C)[C@H](NC(=O)OCc1ccccc1)c1ccccc1, C[C@H](CO)NC(=O)[C@@H]1C[C@H]1[C@@H](NP(=O)(c1ccccc1)c1ccccc1)c1ccccc1, CCCC[C@@H]1C[C@H]1C(NC(=O)c1cccs1)c1ccc(Cl)cc1 (some centres not stated), CCC/C=C(\CCC)C(NC(=O)c1ccc(C(F)(F)F)cc1)c1ccccc1 (configuration not stated)

Source: PubChem BioAssay (NCATS)
